Test systems include TYRO3; ULK1; ULK2; ULK3; VRK2; WEE1; WEE2; WNK1; WNK2; WNK3; WNK4.
Common to all, as to conditions: concentration: 1 μM,replicates: in singlicate; n = 1
The test system of assay [1] is TYK2(JH2domain-pseudokinase).
For a further assay, the system named is T1, VEGFR2.
T1 construct: gene KDR

The test system of a further assay is T2, VPS34.
T2 construct: gene PIK3C3

The test system of the next assay is T3, YANK1.
T3 construct: gene STK32A

The next assay relates to T4, YANK2.
T4 construct: gene STK32B

Another assay relates to T5, YANK3.
T5 construct: gene STK32C

The next assay has as its system T6, YES.
T6 construct: gene YES1

The next assay has as its system T7, YSK1.
T7 construct: gene STK25

In another assay the test system is T8, YSK4.
T8 construct: gene MAP3K19

Experimental findings from paper PMC5540273 (PLoS ONE, 2017) are described below.
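Further: KINOMEscan kinase panel screen.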

In the case of `C[C@@H]1CCN(C(=O)N2CCCC2)C[C@@H]1N(C)c1ncnc2[nH]ccc12`, the “%Inh” value in [1] was 0%; in the assay with TYRO3, 0%; in the assay with ULK1 it was 36%; in the assay on ULK2, 46%; with ULK3 it was 70%; in the assay with VEGFR2, 49%. For the same compound, the “%Inh” value was 0% with VPS34; 0% in the assay with VRK2; 0% with WEE1; 0% in the assay with WEE2; 6% in the assay on WNK1; 45% in the assay on WNK2. Besides, the “%Inh” value is given as 0% with WNK3; 0% in the assay with WNK4; 15% in the assay on YANK1; 0% with YANK2; 0% with YANK3; 0% in the assay on YES. Moreover, the “%Inh” value in the assay on YSK1 was 0%; with YSK4, 82%.

As for `Cl.Cl.NC[C@H](CC1CCCCC1)NC(=O)c1ccc(-c2ccnc3[nH]ccc23)s1` [GSK1581428], the “%Inh” value turned out to be 0% in assay [1]; 0% in the assay on TYRO3; 31% in the assay with ULK1; 0% with ULK2; 13% in the assay with ULK3; 0% with VEGFR2. Moreover, the “%Inh” value came out at 9% with VPS34; 26% in the assay on VRK2; 8% with WEE1; 30% in the assay on WEE2; 0% in the assay with WNK1; 0% in the assay on WNK2. Moreover, the “%Inh” value with WNK3 turned out to be 0%; in the assay on WNK4, 7%; in the assay with YANK1, 68%; in the assay on YANK2, 43%; with YANK3, 35%; in the assay on YES, 5%. The figures for the “%Inh” value with YSK1 and in the assay with YSK4 were 0% and 99.7%, respectively.

For `O=C1NCCc2[nH]c(-c3ccncc3)cc21`, the “%Inh” value in [1] was 41%; in the assay on TYRO3, 0%; in the assay with ULK1 it was 25%; in the assay on ULK2, 32%; in the assay with ULK3 it was 18%; with VEGFR2 it was 25%. In addition, the “%Inh” value in the assay with VPS34 is 25%; with VRK2, 19%; in the assay with WEE1, 13%; in the assay on WEE2, 0%; in the assay on WNK1, 0%; with WNK2, 26%. Also, the “%Inh” value with WNK3 is on record as 0%; in the assay with WNK4 it was 22%; in the assay on YANK1 it was 0%; in the assay on YANK2 it was 0%; in the assay on YANK3, 6%; with YES it was 0%. Moreover, the results for the “%Inh” value in the assay with YSK1 and in the assay on YSK4 were 0% and 99.4%, respectively.

For the compound `COC(=O)c1cccc(NC(=O)NC2CCN(c3ccnc(NCc4ccc(F)cc4)n3)CC2)c1` [GSK1379860], the “%Inh” value is reported as 5% in assay [1]; 17% in the assay with TYRO3; 20% in the assay with ULK1; 0% in the assay with ULK2; 15% in the assay on ULK3; 8% with VEGFR2. The “%Inh” value was determined as 17% in the assay with VPS34; 7% with VRK2; 8% in the assay on WEE1; 8% in the assay with WEE2; 10% in the assay on WNK1; 9% with WNK2. Moreover, the “%Inh” value was 18% in the assay on WNK3; 31% in the assay with WNK4; 0% in the assay with YANK1; 0% in the assay on YANK2; 0% in the assay on YANK3; 8% with YES. Further, the “%Inh” value with YSK1 is 0%; in the assay on YSK4 it was 9%.

For the compound `Cn1cc(-c2cccc3c(N)c(C(N)=O)nnc23)cn1`, the “%Inh” value was 80% in assay [1]; 0% in the assay with TYRO3; 23% in the assay with ULK1; 14% with ULK2; 21% with ULK3; 13% in the assay on VEGFR2. Further, the “%Inh” value with VPS34 was 46%; with VRK2, 1%; in the assay with WEE1 it was 3%; in the assay on WEE2, 18%; in the assay on WNK1, 11%; in the assay with WNK2, 0%. Besides, the “%Inh” value in the assay with WNK3 is reported as 0%; with WNK4, 0%; in the assay on YANK1 it was 30%; with YANK2 it was 0%; in the assay with YANK3, 0%; in the assay on YES, 0%. The “%Inh” value in the assay on YSK1 is on record as 5%; with YSK4, 94.4%.

Consider `C[C@@H]1CNc2c(sc3ccc4nc(-c5ccncc5)ccc4c23)C(=O)N1`, for which the “%Inh” value was 59% in [1]; 0% in the assay on TYRO3; 26% with ULK1; 27% in the assay on ULK2; 0% in the assay on ULK3; 13% in the assay on VEGFR2. Further, the “%Inh” value in the assay with VPS34, in the assay with VRK2, in the assay with WEE1, in the assay with WEE2, with WNK1 and in the assay with WNK2 was 0% in each case. In addition, the “%Inh” value with WNK3 is listed as 0%; in the assay on WNK4, 0%; in the assay with YANK1 it was 21%; with YANK2, 0%; in the assay with YANK3, 17%; in the assay with YES, 0%. In addition, the results for the “%Inh” value with YSK1 and with YSK4 were 0% and 56%, respectively.

Turning to `NC(=O)c1ccc(-c2cc3ncnc(SCC(=O)O)c3s2)cc1`, the “%Inh” value is recorded as 42% in assay [1]; 0% in the assay on TYRO3; 0% in the assay on ULK1; 0% in the assay on ULK2; 11% with ULK3; 0% with VEGFR2. Further, the “%Inh” value in the assay with VPS34, in the assay on VRK2, with WEE1, with WEE2, in the assay with WNK1 and in the assay on WNK2 was 0% each time. The “%Inh” value with WNK3, in the assay on WNK4, with YANK1, with YANK2, with YANK3 and in the assay on YES was 0% each time. The “%Inh” value was 0% in the assay on YSK1 and 63% in the assay on YSK4.

Regarding `CCCC(=O)Nc1n[nH]c2ncccc12` [SB-601436], the “%Inh” value in assay [1] is 0%; in the assay on TYRO3 it was 0%; in the assay with ULK1, 0%; in the assay on ULK2 it was 18%; in the assay on ULK3 it was 0%; in the assay on VEGFR2 it was 0%. The “%Inh” value in the assay with VPS34, with VRK2, in the assay on WEE1, in the assay with WEE2, in the assay on WNK1 and in the assay on WNK2 was 0% each time. In addition, the “%Inh” value in the assay with WNK3 stood at 0%; in the assay with WNK4, 14%; in the assay on YANK1 it was 0%; with YANK2, 0%; in the assay on YANK3, 0%; in the assay on YES it was 0%. Besides, the “%Inh” value in the assay with YSK1 and with YSK4 was 0% each time.
